Measured values taken from PubChem BioAssay (NCATS).
Results filed as inconclusive are left out. A number with no mark means an inactive call. Calls follow the shape of the dose curve; as a rule, active = well fitted curve in the direction sought with a large enough effect; inconclusive = small, poorly fitted or top-dose-only effect, or another doubt; inactive = no such curve, though single readings can be large; an effect the other way counts as inactive or inconclusive.

Target: ATP-dependent 6-phosphofructokinase (Trypanosoma brucei brucei) (UniProt O15648)
Test: qHTS Assay to Find Inhibitors of T. brucei phosphofructokinase: hit validation (AID 492961);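 also: luminescence reports ADP formed as PFK phosphorylates fructose-6-phosphate with ATP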
Conditions: T. brucei PFK, ADP-Glo luminescence; series mostly up to 51.4 µM; activity change, negative = inhibition: at the top concentration
Procedure, shortened: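 Inhibition of parasite PFK is measured as reduced ADP formation, quantified via luciferase after ATP depletion. Assay used 0.1 mM ATP, 0.5 mM F6P, 1.25 nM enzyme, 45 min incubation.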
% is scaled to controls: 0 for no effect and ±100 for the full control effect.

Chain of ATP-dependent 6-phosphofructokinase (Trypanosoma brucei brucei) (O15648 whole entry, looked up): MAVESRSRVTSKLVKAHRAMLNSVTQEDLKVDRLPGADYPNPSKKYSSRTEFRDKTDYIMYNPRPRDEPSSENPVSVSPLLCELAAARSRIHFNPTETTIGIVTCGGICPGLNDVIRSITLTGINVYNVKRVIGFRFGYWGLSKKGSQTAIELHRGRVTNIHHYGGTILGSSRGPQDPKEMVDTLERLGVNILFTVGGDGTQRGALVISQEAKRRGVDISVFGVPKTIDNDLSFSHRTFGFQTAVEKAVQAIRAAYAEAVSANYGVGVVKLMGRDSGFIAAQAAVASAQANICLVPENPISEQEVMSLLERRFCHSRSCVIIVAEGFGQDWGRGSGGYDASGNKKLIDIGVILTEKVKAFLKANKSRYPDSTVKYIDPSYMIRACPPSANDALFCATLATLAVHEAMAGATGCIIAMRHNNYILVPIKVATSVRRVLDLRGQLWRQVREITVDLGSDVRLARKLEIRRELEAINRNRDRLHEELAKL

| Structure (SMILES) | activity change, negative = inhibition |
| --- | --- |
| Cc1c(Cn2ccnc2)c2ccccc2n1CCC(=O)O | 9.17% |
| NS(=O)(=O)c1cc(-c2nn[nH]n2)c(NCc2cccs2)cc1Cl | -5.03% |
| COc1ccc(C(=O)NCc2ccc(OCCN(C)C)cc2)cc1OC | -5.85% |
| CCN1CC(CCN2CCOCC2)C(c2ccccc2)(c2ccccc2)C1=O (centres undefined) | 2.21% |
| NC(N)=NCCN1CCCCCCC1 | -12.9% [at 24.3 µM] |
| COc1cc(C(=O)NCCCCCC(=O)O)cc(OC)c1OC | -1.27% |
| C[C@@H]1CCC[C@H](C)N1 | -3.15% [at 24.3 µM] |
| O=C(/C=C/c1ccccc1)OCc1ccccc1 | -1.05% |
| OCC(O)CS (centres undefined) | 9.89% |
| COc1ccc(NS(=O)(=O)c2ccc(N)cc2)nn1 | -0.179% [at 24.3 µM] |
| CC1CC(OC(=O)c2ccccc2O)CC(C)(C)C1 (centres undefined) | 9.28% |
| CN(C/C=C/C#CC(C)(C)C)Cc1cccc2ccccc12 | -2.15% |
| CCOC(=O)[C@H](CCc1ccccc1)N[C@@H](C)C(=O)N1CCC[C@H]1C(=O)O | -0.617% |
| O=S1(=O)OC(c2ccc(O)cc2)(c2ccc(O)cc2)c2ccccc21 | -5.53% |
| Cc1cc(C)c(NC(=O)CN(CC(=O)O)CC(=O)O)c(C)c1Br | 3.47% |
| Cc1c(NC(=O)c2cccnc2)c(=O)n(-c2ccccc2)n1C | -4.94% [at 24.3 µM] |
| COC(=O)c1ccc(O)cc1 | -1.83% |
| Cc1cc(-n2nc3ccc(Cl)cc3n2)c(O)c(C(C)(C)C)c1 | 4.59% |

| Structure (SMILES) | activity change, negative = inhibition |
| --- | --- |
| CC(C)c1cc2c(cc1S(=O)(=O)O)[C@@]1(C)CCC[C@@](C)(C(=O)O)[C@@H]1CC2 | -15.9% |
| O=c1[nH]c2cc(C(F)(F)F)c(N3CCOCC3)cc2n(CP(=O)(O)O)c1=O | -2.32% |
| NS(=O)(=O)c1cc2c(cc1C(F)(F)F)NCNS2(=O)=O | 3.03% [at 24.3 µM] |
| Nc1ccc(C(=O)Oc2ccccc2)c(O)c1 | 6.18% |
| CC(C(=O)O)c1ccc2c(c1)Cc1cccnc1O2 (centres undefined) | 0% |
| CCCCCCCCCCC(CO)CCCCCCCC (centres undefined) | -4.59% |
| Cc1ccc(S(=O)(=O)NC(=O)NC2CCCCC2)cc1 | 11.2% |
| NNc1nnc(NN)c2ccccc12 | 3.88% |
| Nc1ccncc1N | -5.09% |
| Cc1cccc(C)c1NC(=O)CC12CCCN1CCC2 | -3.14% |
| O=C1CC[C@@H](C(=O)O)N1 | -2.4% |
| Cc1c(C(=O)NCCO)[n+](=O)c2ccccc2n1[O-] | 0% |
| COc1ccccc1OC(=O)Oc1ccccc1OC | -2.08% |
| NC(=O)CCCCC1CCSS1 (centres undefined) | 0.89% |
| CCCCCCCCCCCCCCCCN | 3.73% |
| CC(=O)NCc1c(I)c(NC(C)=O)c(I)c(C(=O)O)c1I | 7.25% |
| O=C(Cn1ccnc1[N+](=O)[O-])NCc1ccccc1 | 1% |

Target: Ubiquitin carboxyl-terminal hydrolase 1 (Homo sapiens) (UniProt O94782)
Test: Inhibitors of USP1/UAF1: Pilot qHTS (AID 504865);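 also: rhodamine fluorescence freed from ubiquitin-rhodamine substrate followed over time; top concentration of the series differs between compounds; nearly all actives have a fitted effect of over 35% in size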
Conditions: purified USP1/UAF1, Ub-rhodamine cleavage fluorescence; series mostly up to 114 µM; activity change, negative = inhibition: at the top concentration
Procedure, shortened: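 Deubiquitinase activity followed as kinetic rhodamine fluorescence release from 150 nM Ub-Rho. 1 nM USP1/UAF1 with compound, after 15 min room-temperature preincubation, in HEPES pH 7.8 buffer containing TCEP, EDTA, BSA and Tween-20.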

Chain of Ubiquitin carboxyl-terminal hydrolase 1 (Homo sapiens) (O94782 whole entry, looked up): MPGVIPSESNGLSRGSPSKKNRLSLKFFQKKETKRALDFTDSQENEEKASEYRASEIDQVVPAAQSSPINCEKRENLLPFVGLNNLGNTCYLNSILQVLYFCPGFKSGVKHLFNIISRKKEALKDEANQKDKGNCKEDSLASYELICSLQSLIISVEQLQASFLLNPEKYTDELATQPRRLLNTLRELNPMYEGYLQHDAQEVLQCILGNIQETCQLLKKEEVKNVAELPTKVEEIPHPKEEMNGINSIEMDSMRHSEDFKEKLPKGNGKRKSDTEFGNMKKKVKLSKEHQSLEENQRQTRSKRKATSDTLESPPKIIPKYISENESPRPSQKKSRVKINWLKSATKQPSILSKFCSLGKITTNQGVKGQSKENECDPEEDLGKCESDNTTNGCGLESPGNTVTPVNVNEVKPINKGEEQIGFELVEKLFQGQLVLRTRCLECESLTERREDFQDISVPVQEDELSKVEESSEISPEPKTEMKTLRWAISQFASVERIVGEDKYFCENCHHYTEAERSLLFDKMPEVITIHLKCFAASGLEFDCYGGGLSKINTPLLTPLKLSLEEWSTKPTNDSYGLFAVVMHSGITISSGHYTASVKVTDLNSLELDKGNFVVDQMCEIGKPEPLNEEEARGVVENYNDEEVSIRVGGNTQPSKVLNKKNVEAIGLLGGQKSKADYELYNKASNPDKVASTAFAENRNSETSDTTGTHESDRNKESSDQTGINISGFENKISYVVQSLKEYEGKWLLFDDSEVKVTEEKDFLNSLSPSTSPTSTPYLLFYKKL

| Structure (SMILES) | activity change, negative = inhibition [%] |
| --- | --- |
| Cc1c(Cn2ccnc2)c2ccccc2n1CCC(=O)O | -4.63 |
| NS(=O)(=O)c1cc(-c2nn[nH]n2)c(NCc2cccs2)cc1Cl | -13.4 |
| CCN1CC(CCN2CCOCC2)C(c2ccccc2)(c2ccccc2)C1=O (centres undefined) | -2.9 |
| NC(N)=NCCN1CCCCCCC1 | 2.06 |
| COc1cc(C(=O)NCCCCCC(=O)O)cc(OC)c1OC | -3.83 |
| OCC(O)CS (centres undefined) | 2.55 |
| Cc1cc(C)c(NC(=O)CN(CC(=O)O)CC(=O)O)c(C)c1Br | -4.41 |
| COC(=O)c1ccc(O)cc1 | -10.3 |
| O=c1[nH]c2cc(C(F)(F)F)c(N3CCOCC3)cc2n(CP(=O)(O)O)c1=O | -5.94 |
| CC(C(=O)O)c1ccc2c(c1)Cc1cccnc1O2 (centres undefined) | -1.27 |
| Cc1ccc(S(=O)(=O)NC(=O)NC2CCCCC2)cc1 | 2.41 |
| NNc1nnc(NN)c2ccccc12 | -4.62 |
| Nc1ccncc1N | -5.47 |
| CCCCCCCCCCCCCCCCN | -3.33 |
